Bioassay records as filed in PubChem BioAssay.
TGFb inhibitor – blocks TGF-b signaling. HepG2 CAGA-GFP TGF-b/SMAD3 reporter, GFP fluorescence, 18 h; TGF-beta stimulated, 500 pg/mL final. Potency, µM (doses to about 46.1 µM), hits mostly inhibitors. hit rate 1.2% among 410,000; further: nearly all actives have a fitted effect of over 65% in size
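Read-out: total well GFP (ex488/em500-530) summed from mean per-cell fluorescence. Cells: HEPG2 CAGA-GFP, 1% FBS DMEM, 18 h at 37 degrees C with 500 pg/mL final TGF-beta. Unstimulated wells served as the full-inhibition control; stimulated DMSO wells = 0%.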
HepG2 viability – counter-screen for TGF-b inhibitors: cytotoxicity in HepG2 cells | Potency, µM (top dose mostly 46.1 µM), usual class: cytotoxic | hit rate 0.76% among 410,000 | AID 588856 | HepG2 CAGA-GFP viability, ATP luminescence, 18 h
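HepG2 CAGA-GFP cells (1000/well, DMEM with 1% FBS) received compound, then TGF-beta at 500 pg/mL final, and were incubated 18 hours at 37 degrees C. Viability was read by CellTiter-Glo luminescence. Media-only wells were set as complete cell-killing and DMSO as no toxicity.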
ATXN2 expr inh – inhibitors of ATXN2 expression; HEK-293 ATXN2-luciferase reporter, luminescence, 24 h; Potency, µM (series often up to 57 µM), usual class: inhibitors; hit rate 0.72% among 360,000; further: nearly all actives have a fitted effect of over 55% in size
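qHTS (up to 57 uM final) was run with 24 h compound exposure of reporter cells at 37 °C. Each well was multiplexed: SteadyGlo luminescence measured ATXN2-luciferase expression after a fluorogenic Gly-Phe-AFC viability readout (25 uM final).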
ATXN viability – viability counter-screen for ATXN expression inhibitors; S2 cells (HEK-293 line with an ATXN2-luciferase reporter) viability, CellTiter-Fluor protease fluorescence, 24 h; Potency, µM (series often up to 56.7 µM), usual class: cytotoxic; hit rate 0.49% among 400,000; AID 651635; further: nearly all actives have a fitted effect of over 40% in size
HT1080 IDH1KD tx – kills HT-1080 cells with IDH1 knockdown; HT-1080 IDH1 knockdown viability, ATP luminescence, 48 h; Potency, µM (titrated, usually from 46.1 µM), usual class: cytotoxic; hit rate 2% among 360,000
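In this qHTS, HT-1080 cells depleted of IDH1 are exposed for 48 h at 37 °C to compound titrations. Toxicity is scored from CellTiter-Glo luminescence, with DMSO as full viability and medium alone as none.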
HT1080-NT tox – kills 2HG-producing HT-1080-NT fibrosarcoma cells; HT-1080-NT fibrosarcoma viability, CellTiter-Glo ATP luminescence, 48 h; Potency, µM (doses to about 46.1 µM), actives largely listed as cytotoxic; hit rate 1.6% among 360,000; AID 686970;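 further: NT is the 2HG producing partner of a matched IDH1 knockdown line; nearly all actives have a fitted effect of over 55% in size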
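Viability by CellTiter-Glo luminescence after 48 h compound exposure at 37C of HT-1080-NT cells (750/well, RPMI, 5% FBS). % activity scaled between DMSO wells and medium-only wells, then curve-fitted and categorized by curve class.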
SKNSH spheroid – SK-N-SH 3D spheroid viability loss; shares compounds with ATXN2 expr inh; SK-N-SH 3D spheroid viability, PI/Hoechst imaging, 72 h; Potency, µM (top dose mostly 30.7 µM), usual class: inhibitors; hit rate 70% among 65
SJGBM2 3D viab – SJ-GBM2 spheroid viability loss, orthogonal 3D screen; shares compounds with ATXN2 expr inh; SJ-GBM2 3D spheroid viability, PI/Hoechst imaging, 72 h; Potency, µM (series often up to 30.7 µM), usual class: inhibitors; hit rate 80% among 65; AID 1347136
Daoy spheroid – Daoy 3D spheroid viability loss; shares compounds with ATXN2 expr inh; Daoy 3D spheroid viability, PI/Hoechst imaging, 72 h; Potency, µM (series often up to 30.7 µM), usual class: inhibitors; hit rate 50% among 65
TC32 3D casp – TC32 spheroid caspase-3/7 activation, orthogonal screen | hit rate 30% among 65 | Potency, µM (doses to about 30.7 µM), most hits filed as inhibitors | shares compounds with ATXN2 expr inh | TC32 3D spheroids, caspase-3/7 fluorescence imaging, 24 h
TC32 spheroid – reduced viability of TC32 3D spheroids, orthogonal test; AID 1347139; shares compounds with ATXN2 expr inh; hit rate 60% among 65; TC32 3D spheroid viability, PI/Hoechst imaging, 72 h; Potency, µM (highest dose often 30.7 µM), actives largely listed as inhibitors
MG63 spheroid – kills MG-63 (6-TG R) spheroids in orthogonal 3D test | MG-63 (6-TG R) 3D spheroid viability, PI/Hoechst imaging, 72 h | Potency, µM (titrated, usually from 30.7 µM), actives largely listed as inhibitors | hit rate 50% among 65 | shares compounds with ATXN2 expr inh
RD spheroid – RD 3D spheroid viability loss; shares compounds with ATXN2 expr inh; RD rhabdomyosarcoma 3D spheroid viability, PI/Hoechst imaging, 72 h; hit rate 50% among 65; AID 1347141; Potency, µM (highest dose often 30.7 µM), most hits filed as inhibitors
Large screens that a line does not name were inactive (follow-up assays come after a bar, where shown). An excerpt weighted towards active compounds, which were near 3.9% of everything screened. The call rests on the fitted dose curve; in most records, active means well fitted curve in the direction sought with a large enough effect; inconclusive means small, poorly fitted or top-dose-only effect, or another doubt; inactive means no such curve, though single readings can be large; an effect the other way counts as inactive or inconclusive.

Cn1c(=O)c2c(-c3ccccc3)n3c(c2n(C)c1=O)C(c1ccc([N+](=O)[O-])cc1)Nc1ccccc1-3 (stereo unspecified)	none (no result: HT1080 IDH1KD tx, HT1080-NT tox)
COC1=C2C[C@@H](C)C[C@H](OC)[C@@H](O)[C@@H](C)C=C(C)[C@H](OC(N)=O)[C@@H](OC)C=CC=C(C)C(=O)NC(=CC1=O)C2=O	ATXN2 expr inh 0.77µM (no result: TGFb inhibitor, HepG2 viability, ATXN viability, HT1080 IDH1KD tx, HT1080-NT tox) | SKNSH spheroid 1.6µM | SJGBM2 3D viab 1.6µM | Daoy spheroid 6.4µM | TC32 3D casp inconclusive | TC32 spheroid 1.1µM | MG63 spheroid inactive | RD spheroid 0.72µM
COC(=O)Nc1nc2ccc(S(=O)c3ccccc3)cc2[nH]1 (stereo unspecified)	ATXN viability inconclusive (no result: TGFb inhibitor, HepG2 viability, HT1080 IDH1KD tx, HT1080-NT tox) | SKNSH spheroid inconclusive | SJGBM2 3D viab 0.57µM | Daoy spheroid inconclusive | TC32 3D casp inconclusive | TC32 spheroid 0.64µM | MG63 spheroid inconclusive | RD spheroid inconclusive
Cc1c2oc3c(C)ccc(C(=O)N[C@@H]4C(=O)N[C@H](C(C)C)C(=O)N5CCC[C@H]5C(=O)N(C)CC(=O)N(C)[C@@H](C(C)C)C(=O)O[C@@H]4C)c3nc-2c(C(=O)N[C@@H]2C(=O)N[C@H](C(C)C)C(=O)N3CCC[C@H]3C(=O)N(C)CC(=O)N(C)[C@@H](C(C)C)C(=O)O[C@@H]2C)c(N)c1=O	ATXN2 expr inh 1µM, ATXN viability inconclusive (no result: TGFb inhibitor, HepG2 viability, HT1080 IDH1KD tx, HT1080-NT tox) | SKNSH spheroid 0.0029µM | SJGBM2 3D viab 0.018µM | Daoy spheroid 0.026µM | TC32 3D casp inconclusive | TC32 spheroid 0.032µM | MG63 spheroid 0.029µM | RD spheroid 0.02µM
Cc1oc2ccc(O)c(CN3CCN(Cc4ccccc4)CC3)c2c1C(=O)Nc1cccc(Cl)c1C	none (no result: ATXN2 expr inh, ATXN viability, HT1080 IDH1KD tx, HT1080-NT tox)
CN(C)/N=N/c1nc[nH]c1C(N)=O	none (no result: TGFb inhibitor, HepG2 viability, HT1080 IDH1KD tx, HT1080-NT tox) | SKNSH spheroid inactive | SJGBM2 3D viab inconclusive | Daoy spheroid inactive | TC32 3D casp inactive | TC32 spheroid inactive | MG63 spheroid inactive | RD spheroid inactive
CN(CC(=O)Nc1ccccc1Cl)C(=O)COC(=O)c1ccc(S(=O)(=O)C(F)F)cc1	none
C[C@@]12O[C@@H](C[C@]1(O)CO)n1c3ccccc3c3c4c(c5c6ccccc6n2c5c31)CNC4=O	ATXN2 expr inh 3.1µM (no result: TGFb inhibitor, HepG2 viability, ATXN viability, HT1080 IDH1KD tx, HT1080-NT tox) | SKNSH spheroid 1.4µM | SJGBM2 3D viab 0.14µM | Daoy spheroid 1.1µM | TC32 3D casp 2.6µM | TC32 spheroid 5.1µM | MG63 spheroid 13µM | RD spheroid 8.1µM
CN(Cc1cnc2ccccn12)C(=O)c1cc(NC(=O)c2ccccc2)cc2ncn(C3CCCC3)c12	none (no result: TGFb inhibitor, HepG2 viability, ATXN2 expr inh, HT1080 IDH1KD tx, HT1080-NT tox)
Cc1ccc(OC(=O)c2cc(-c3ccc4c(c3)OCCO4)on2)c(C)c1	none (no result: ATXN2 expr inh, ATXN viability, HT1080 IDH1KD tx, HT1080-NT tox)
